# KDM5B inhibitor – KDM5B demethylase inhibition; Q9UGL1; KDM5B demethylase, FDH-coupled NADH fluorescence (FDH is formaldehyde dehydrogenase); Potency, µM (series often up to 57.7 µM), hits mostly inhibitors; hit rate 2.6% among 220,000; AID 1347165; also: potency is read from the fitted curve at half-maximal effect; 0% is about no effect; nearly all actives have a fitted effect of over 70% in size
#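 Compound dilutions met 200 nM (final) KDM5BΔAP for 10 min at room temperature before substrate addition. The substrate mix held 12.5 µM H3K4me3 with cofactors 25 µM α-ketoglutarate and 50 µM Fe²⁺. NADH signal gain over 30 min defined activity.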
# IP6K1 inh – blocks human inositol hexakisphosphate kinase 1; Q92551; IP6K1 kinase, ADP-Glo luminescence, 2 h; stronger effect = lower value; activity change, % (series mostly up to about 58 µM); hit rate 0.81% among 140,000; AID 1645851; in the data active = activity change below about -25%; also: % is scaled to controls: 0 for no effect and ±100 for the full control effect
# Target sequence (Q92551 whole entry, looked up): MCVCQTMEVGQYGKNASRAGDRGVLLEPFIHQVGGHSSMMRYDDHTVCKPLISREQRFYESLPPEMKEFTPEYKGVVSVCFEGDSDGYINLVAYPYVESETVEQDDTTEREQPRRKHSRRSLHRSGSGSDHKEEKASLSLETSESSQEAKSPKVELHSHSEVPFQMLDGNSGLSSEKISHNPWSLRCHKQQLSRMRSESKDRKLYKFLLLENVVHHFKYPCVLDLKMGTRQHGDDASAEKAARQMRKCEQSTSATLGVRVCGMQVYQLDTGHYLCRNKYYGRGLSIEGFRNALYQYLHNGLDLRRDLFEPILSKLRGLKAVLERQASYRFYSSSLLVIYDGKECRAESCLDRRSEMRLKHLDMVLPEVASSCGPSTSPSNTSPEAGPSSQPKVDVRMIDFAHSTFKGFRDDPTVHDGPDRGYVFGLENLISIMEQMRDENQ
#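 ADP-Glo luminescence measures ADP made by human IP6K1 during a 2 h RT reaction with ATP/IP6 (mix at 1.3 mM/130 uM); top library doses 57.5 and 19.1 uM final.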
# SNCA expr inhib – inhibitors of alpha-synuclein (SNCA) gene expression; HEK-293 SNCA-luciferase knock-in, luminescence, 24 h; Potency, µM (doses to about 57.2 µM), for the others: at the highest dose activity change, negative = inhibition, usual class: inhibitors; hit rate 0.17% among 140,000;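 also: potency is read from the fitted curve at half-maximal effect; plate controls were DMSO cells for no effect and cell-free wells for full effect; nearly all actives have a fitted effect of over 45% in size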
# SNCA viab count – reduces viability of HEK-293 SNCA reporter cells | HEK-293-SNCA-luc viability, GF-AFC fluorescence, 24 h | Potency, µM (series often up to 57.1 µM), inactives show at the top dose activity change, negative = cytotoxicity, usual class: cytotoxic | hit rate 0.12% among 150,000 | AID 1671193;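 also: potency is read from the fitted curve at half-maximal effect; 0% = DMSO-treated cells and -100% = medium-only wells without cells; nearly all actives have a fitted effect of over 30% in size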
#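 Cytotoxicity counterscreen: after 24 h compound treatment of genome-edited SNCA-luciferase HEK-293 cells, live-cell protease substrate GF-AFC read by fluorescence after 30 min; activity scaled between DMSO (0%) and medium-only (-100%), curves Hill-fitted.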
# * hit, by the source's call; i = inactive; ? = inconclusive; · = not tested or not shown; [ ] = another dose, or the depositor's remark. Hits are enriched below; roughly 2.8% of the tested compounds scored in any of these assays. Unless noted, calls follow the shape of the dose curve; as a rule, active = well fitted curve in the direction sought with a large enough effect; inconclusive = small, poorly fitted or top-dose-only effect, or another doubt; inactive = no such curve, though single readings can be large; an effect the other way counts as inactive or inconclusive.
SMILES,KDM5B inhibitor,IP6K1 inh,SNCA expr inhib,SNCA viab count
COc1ccc([C@@H]2CN(c3nccc(C)n3)[C@@H]3C4CCN(CC4)[C@@H]32)cc1,14.1µM*,17.4,?,-9.6%
O=C(NC1CCCCC1)N1C[C@@H]2C[C@H](C1)c1ccc(C3CCCCC3)c(=O)n1C2,39.8µM*,8.5,12.9%[87.6 µM],-8.0%[87.6 µM]
CN(C)Cc1ccccc1-c1ccc2n(c1=O)C[C@H]1C[C@@H]2CN(C(=O)C2CCCCC2)C1,35.5µM*,0.6,-10.2%[87.6 µM],-0.8%[87.6 µM]
COc1ccc(-c2cc([C@H]3CN4CC[C@H]3C[C@@H]4CNC(=O)C3CC3)nc(C)n2)cc1OC,?,9.4,1.1%,3.0%
CS(=O)(=O)N1C[C@H]2CCN(Cc3ccc[nH]3)C[C@H]21,14.1µM*,18.0,33.9%,1.8%[12.5 µM]
CCc1cnc(N2CCC3(CC2)C(=O)Nc2cc(OC4CCCC4)c(OC)cc23)nc1,35.5µM*,-22.2,-19.3%[87.6 µM],7.6%[87.6 µM]
CC[C@H]1CN2CC[C@H]1C[C@@H]2CNC(=O)CC(C)(C)CC(=O)O,i,6.5,6.2%[87.6 µM],2.1%[87.6 µM]
COc1cccc(Nc2cc3c(cn2)CN(C)CCN3)c1,?,-2.1,37.7%[87.6 µM],-1.4%[87.6 µM]
COC1CC(OC2CCC3(C=O)C(CCC4C3CCC3(C)C(C5=CC(=O)OC5)CCC43O)C2)OC(C)C1OC1OC(CO)C(O)C(O)C1O (stereo unspecified),·,22.3,·,-12.5%[23.9 µM]
COc1ccc(-c2cc([C@H]3CN4CC[C@H]3C[C@@H]4CNC(=O)NC(C)C)nc(C)n2)cc1OC,31.6µM*,8.2,4.6%,1.1%
CC[C@H]1CN2CC[C@H]1C[C@@H]2COC(=O)Nc1cccc2ccccc12,31.6µM*,2.3,8.6%[87.6 µM],1.5%[87.6 µM]
O=C(c1ccccc1)N1C[C@@H]2C[C@H](C1)c1ccc(C3CCCCC3)c(=O)n1C2,39.8µM*,10.4,-5.3%[87.6 µM],-26.6%[87.6 µM]
Cc1nc(-c2ccc(N(C)C)cc2)cc([C@H]2CN3CC[C@H]2C[C@@H]3CNC(=O)c2ccco2)n1,25.1µM*,-4.1,-23.9%,-4.6%
CC(C)OC(=O)c1ccnc2cc(C(OCCN3CCCCC3)c3ccccc3Cl)sc12 (stereo unspecified),·,0.5,·,29.9µM*
Fc1cc(F)c2c(c1)[C@H]1C=CC[C@H]1C(c1cccnc1)N2 (stereo partly specified),·,-5.1,·,-41.7%
CCOC(=O)[C@@H]1[C@H]2c3ccccc3N(C)C(=O)[C@H]2N(C(=O)NCc2ccccc2)[C@@H]1c1ccccc1,·,0.3,·,·
CCOC(=O)[C@H]1CN(C(=O)NC2CCCC2)[C@]2(C)C(=O)N(C)c3ccccc3[C@H]12,·,15.9,-28.0%[25.6 µM],-20.4%[23.9 µM]
c1cnc2c(c1)NC1(CCCNC1)C(=NC1CCCC1)N2 (stereo unspecified),25.1µM*,0.0,1.1%,7.0%
COc1ccc(CC(=O)N2CCN(CCn3nc4n(c3=O)CCCC4)CC2)cc1,·,-6.3,·,·
CC(C)CC(=O)N1CCC2(CC1)c1nccn1-c1ccccc1CN2C,i,8.9,3.8%,5.8%
CCC(C)(O)C1(C(=O)O)COC(=O)C1 (stereo unspecified),·,-9.9,·,-3.6%[87.6 µM]
CCCn1c(C)cnc1CCNC(=O)c1nn(C)c2ccccc12,25.1µM*,-5.7,24.2%,-5.6%
Cc1ccccc1-c1ccc2n(c1=O)C[C@H]1C[C@@H]2CN(C(=O)NC2CCCCC2)C1,35.5µM*,18.2,-0.2%[87.6 µM],-18.3%[87.6 µM]
Cc1nc(-c2ccccc2Br)cc([C@H]2CN3CC[C@H]2C[C@@H]3CNC(=O)Nc2ccccc2)n1,?,-9.5,8.2%,-19.6%
CC(=O)c1ccc(NC(=O)NC[C@H]2C[C@@H]3CCN2C[C@@H]3c2cc(-c3ccco3)nc(C)n2)cc1,i,-14.5,4.5%,-4.5%
SMILES,KDM5B inhibitor,IP6K1 inh,SNCA expr inhib,SNCA viab count
O=C(Nc1ccc2n(c1=O)C[C@H]1C[C@@H]2CN(C(=O)c2ccccc2)C1)NC1CCCCC1,35.5µM*,-2.4,34.6%[87.6 µM],-6.3%[87.6 µM]
Cc1nc(-c2cccs2)cc([C@H]2CN3CC[C@H]2C[C@@H]3COC(=O)Nc2ccc(C(C)C)cc2)n1,?,-7.9,?,?
O=C1Nc2ccccc2CC12CCN(Cc1ccccn1)C2 (stereo unspecified),31.6µM*,8.5,6.9%[87.6 µM],-1.7%[87.6 µM]
O=C(c1ccc(F)cc1)N1C[C@@H]2C[C@H](C1)c1c(/C=C/c3ccc(Cl)cc3)ccc(=O)n1C2,31.6µM*,-0.7,-10.6%,-20.0%
Cc1nc(-c2ccc(N(C)C)cc2)cc([C@H]2CN3CC[C@H]2C[C@@H]3COC(=O)Nc2ccccc2)n1,?,-7.9,?,?
O=c1c(C2CCCCC2)ccc2n1C[C@H]1C[C@@H]2CN(S(=O)(=O)c2ccccc2)C1,31.6µM*,-6.1,-26.0%[87.6 µM],-12.6%[87.6 µM]
COc1cc2c(cc1OC1CCCC1)NC(=O)C21CCN(c2ncc(C(C)C)cn2)CC1,35.5µM*,-22.8,?,-5.9%[87.6 µM]
CC(C)CCN1CCC(N2CCN(C(=O)COc3ccccc3)CC2)C1=O (stereo unspecified),i,6.4,-14.5%,-0.7%
COc1cc2c(cc1OCc1ccccc1)NC(=O)C21CCN(c2ccccn2)CC1,25.1µM*,-5.9,41.3%[87.6 µM],-6.6%[87.6 µM]
Cc1nnc2n1CCC(NC(=O)c1nn(C)c3ccccc13)CC2 (stereo unspecified),?,10.8,0.0%,9.6%
COc1cc2c(cc1Oc1ccccc1)NC(=O)C21CCN(C(=O)c2cccnc2)CC1,i,-10.3,?,-16.5%[87.6 µM]
CC[C@H]1CN2CC[C@H]1C[C@@H]2COC(=O)Nc1ccc(C(C)(C)C)cc1,28.2µM*,-12.9,-13.5%[87.6 µM],-23.1%[87.6 µM]
COc1cc2c(cc1OCc1ccccc1)NC(=O)C21CCN(c2ncccn2)CC1,?,-20.8,-21.6%[87.6 µM],-8.3%[87.6 µM]
CC[C@@H]1C[C@H]2CC[C@H](O2)[C@H](C)C(=O)O[C@@H](C)C[C@@H]2CC[C@@H](O2)[C@@H](C)C(=O)O[C@H](CC)C[C@H]2CC[C@H](O2)[C@H](C)C(=O)O[C@@H](C)C[C@@H]2CC[C@@H](O2)[C@@H](C)C(=O)O1,·,19.4,·,?
COC1CC(O[C@H]2CC[C@]3(C=O)C4CC[C@]5(C)[C@@H](C6=CC(=O)OC6)CC[C@]5(O)[C@@H]4CC[C@@H]3C2)OC(C)C1O[C@@H]1O[C@H](CO)[C@@H](O[C@@H]2O[C@H](CO)[C@@H](O)[C@H](O)[C@H]2O)[C@H](O)[C@H]1O (stereo partly specified),·,8.4,·,5.66µM*
COc1ccc(-c2cc3c(cn2)CN(C)CCN3)cc1OC,35.5µM*,-10.3,159.6%[87.6 µM],13.0%[87.6 µM]
CN(C)CC(=O)Nc1ccc2n(c1=O)C[C@H]1C[C@@H]2CN(S(=O)(=O)c2ccccc2)C1,?,-2.2,?,-12.7%[87.6 µM]
C=C1[C@@H](C)C2[C@H](Cc3ccccc3)NC(=O)[C@@]23C(/C=C/C[C@H](C)C[C@@](C)(O)/C=C/[C@@H]3OC(C)=O)[C@@H]1O (stereo partly specified),·,-0.8,·,-22.9%
COc1cc2c(cc1OCc1ccccc1)N([S+](=O)([O-])c1ccccc1C(F)(F)F)CC21CCN(C)CC1,i,-11.2,?,?
Cc1ccc2c(n1)N(C)[C@H](CO)CCN(CC(C)C)C2,15.8µM*,-8.2,12.9%[87.6 µM],2.4%[87.6 µM]
COc1ccc([C@@H]2CN(S(=O)(=O)N3CCCC3)[C@@H]3C4CCN(CC4)[C@@H]32)cc1,i,12.9,-6.8%,-6.7%
O=C(c1cccs1)N1C[C@@H]2C[C@H](C1)c1ccc(C3CCCCC3)c(=O)n1C2,i,3.9,6.1%[87.6 µM],-2.8%[87.6 µM]
COC(=O)[C@]12CCCC(C)(C)C1CCc1cc(C(C)C)c(O)c(O)c12 (stereo partly specified),·,18.9,·,-22.8%
CCC(CC)c1cc([C@H]2CN3CC[C@H]2C[C@@H]3CNC(=O)COc2ccccc2)nc(-c2ccncc2)n1,25.1µM*,12.6,?,?
